The record followed here is PubChem BioAssay.

Each structure is given as a SMILES string. For part of these data: Entries with a potency or affinity are not part of this list. The list shows a part of the results. Activity calls are given as the source filed them. Unless noted, how the calls were made is not given here.

For experiment [1], the target named is Cell division control protein 42 homolog (Homo sapiens) (UniProt P60953). Nature of the experiment: inhibition of fluorescent GTP binding to constitutively active Cdc42 – biochemical, multiplex bead flow cytometry, Bodipy-FL-GTP, dose response (AID 1333;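 active means fitted half-maximal concentration within the tested dose range, moderate curve steepness, a statistically real signal drop, and little compound fluorescence or tag-binding interference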).
The target is the same in experiment [2]. The experiment is described as follows: inhibition of fluorescent GTP binding to wildtype Cdc42 – biochemical, multiplex bead flow cytometry, Bodipy-FL-GTP, dose response (AID 1334;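 active means fitted half-maximal concentration within the tested range, moderate curve steepness, significant signal drop, and little compound fluorescence or bead-linkage interference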). The following applies: bead-based flow cytometry, Bodipy-FL-GTP binding to GST-Cdc42; at 100 µM (top of the series) unless noted. On the technique in general: A flow cytometer gives signals particle by particle.

The target of experiment [3] is GTPase HRas (Homo sapiens) (UniProt P01112). The experiment is described as follows: Ras wt fluorescent GTP loading blockade – biochemical, wildtype, multiplex bead flow cytometry, dose response (AID 1335;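 active means fitted half-maximal concentration within 10 nM to 100 µM, steepness 0.5 to 2, significant signal drop, low assay interference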). The following applies: bead-based flow cytometry, Bodipy-GTP binding to GST-Ras; at 100 µM (top of the series) unless noted.
The subject of experiment [4] is Ras-related protein Rab-7a (dog), GTP binding. The experiment is described as follows: blockers of fluorescent GTP binding to Rab7 – biochemical, wildtype, multiplex bead flow cytometry, dose response (AID 1336).
The target of experiment [5] is Ras-related C3 botulinum toxin substrate 1 (Homo sapiens) (UniProt P63000). Nature of the experiment: inhibition of wildtype Rac1 nucleotide loading – biochemical, multiplex bead flow cytometry, dose response (AID 1340;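 active means dose curve with midpoint inside tested range, moderate steepness, plateau gap beyond fit error, low compound glow and bead-link interference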). As to conditions: GST-Rac1 beads, Bodipy-FL-GTP binding; at 100 µM (top of the series) unless noted.
The target in experiment [6] is GTPase HRas (Homo sapiens) (UniProt P01112). The experiment is described as follows: blockade of GTP loading onto mutant Ras – biochemical, activated mutant, multiplex bead flow cytometry, dose response (AID 1341;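 active means dose-response curve with midpoint inside the tested range, moderate steepness, significant amplitude and little compound fluorescence or bead-attachment interference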;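 further: GST-tagged constitutively activated Ras mutant immobilized on beads and multiplexed with other GTPases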).
Experiment [7] can be described thus: hit retest on RPL19A-GFP reporter strain – cell-based, S. cerevisiae, flow cytometry, cherry picks, mother/daughter gates, confirmation (AID 2270;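 active means GFP response below 50% of the DMSO control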). As to conditions: 3 h, at 10 µM, stronger effect = lower value, 100 = same GFP as DMSO wells.
Experiment [8] can be described thus: yeast TOR pathway reporter LAP4-GFP change – cell-based, cherry picks, flow cytometry, mother/daughter gates, confirmation (AID 2271;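 active means GFP response above 150% of the DMSO control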;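 further: ratio of sample to DMSO plate mean so 100% equals DMSO level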). The following applies: S. cerevisiae LAP4-GFP strain, 3 h, at 10 µM, stronger effect = higher value, 100 means same as DMSO control.
Experiment [9] in a line: TOR pathway reporter MEP2-GFP, retest of hits – S. cerevisiae, flow cytometry GFP, cherry picks, confirmation (AID 2272;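 active means GFP response above 150% of the DMSO control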;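 further: ratio of well signal to plate DMSO mean so 100% equals DMSO level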). The following applies: S. cerevisiae MEP2-GFP strain, 3 h, at 10 µM, stronger effect = higher value.
Experiment [10] in a line: yeast AGP1-GFP fluorescence change, single-dose – cell-based, flow cytometry, S. cerevisiae, cherry picks, confirmation (AID 2273;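 active means GFP response above 150% of the DMSO level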;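 further: median GFP channel fluorescence over the whole cell population gate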). The following applies: S. cerevisiae AGP1-GFP strain, 3 h, at 10 µM.
Experiment [11] is described as follows: TOR pathway CIT2 reporter hit retest – S. cerevisiae, GFP fusion, cherry picks, mother/daughter gates, confirmation (AID 2274;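 active means GFP response above 150% of the DMSO level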). As to conditions: S. cerevisiae CIT2-GFP strain, flow cytometry, 3 h, at 10 µM, stronger effect = higher value.
Experiment [12] can be described thus: yeast TOR reporter LAP4-GFP level changes – cell-based, second cherry pick, flow cytometry, confirmation (AID 2621;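 active means GFP signal as percent of the solvent control above about 150%, meaning raised reporter expression, limit read from the data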;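 further: ratio of well median GFP fluorescence to plate DMSO mean so 100% = DMSO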). The following applies: S. cerevisiae LAP4-GFP strain, 3 h, at 10 µM, stronger effect = higher value.
Experiment [13] in a line: TOR pathway reporter MEP2-GFP, hit retest – S. cerevisiae, flow cytometry GFP, second cherry picks, confirmation (AID 2622;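 active means GFP signal above 150% of the solvent control wells, that is a rise of more than half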;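 further: median channel GFP fluorescence of all gated yeast cells per well; ratio of median GFP to plate DMSO average so 100% = DMSO level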). As to conditions: S. cerevisiae MEP2-GFP strain, 3 h, at 10 µM, stronger effect = higher value.
A short description of experiment [14]: retest of hits on RPL19A-GFP strain – cell-based, S. cerevisiae, flow cytometry, second cherry pick, confirmation (AID 2623;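 active means under 65% GFP response relative to DMSO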;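 further: median GFP channel fluorescence per well over the all cells gate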). The following applies: 3 h, at 10 µM, stronger effect = lower value, 100% means same as DMSO wells.
Experiment [15] can be described thus: yeast TOR pathway CIT2-GFP reporter modulation – flow cytometry, second cherry pick, single plex, confirmation (AID 2624;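 active means GFP response vs DMSO above about 150%, limit read from the data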;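 further: median green fluorescence per well over all gated yeast cells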). The following applies: S. cerevisiae CIT2-GFP strain, 3 h, at 10 µM, stronger effect = higher value, DMSO control wells read 100%.
A short description of experiment [16]: yeast AGP1-GFP fluorescence change, single-dose confirmation – cell-based, flow cytometry, S. cerevisiae, cherry pick set 2 (AID 2643;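 active means over 150 percent of DMSO response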;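 further: median GFP channel fluorescence over all cells without mother daughter split; sample median GFP divided by mean DMSO control so 100% equals DMSO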). The following applies: S. cerevisiae AGP1-GFP strain, 3 h, at 10 µM, stronger effect = higher value.
Experiment [17] can be described thus: green-channel fluorescence artefact in S. cerevisiae – s288c strain, artefact control for yeast TOR pathway GFP screen, dose response (AID 2757;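 active means fluorescence span over the dose series, or activity score, above about 33, limit read from the data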;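 further: thousands of bead-calibrated equivalent soluble fluorophore molecules from median cell fluorescence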). As to conditions: 520 nm autofluorescence, flow cytometry, 3 h, at 33 µM, stronger effect = higher value, zero means same as solvent-only cells.
Experiment [18] has as its target Regulator of G-protein signaling 16 (Homo sapiens) (UniProt O15492). The experiment is described as follows: small molecules altering RGS protein interactions with GNAO1 – biochemical, multiplexed beads, flow cytometry, RGS4/7/8/16/19, primary screen (AID 1504).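 Further: fluorescently labeled Galpha-o bound to GDP with aluminium fluoride binding biotinylated RGS beads.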 The following applies: multiplexed bead flow cytometry, measured here: RGS16 interaction, at 10 µM.
The target of experiment [19] is Regulator of G-protein signaling 19 (Homo sapiens) (UniProt P49795). The description is as above. The following applies: multiplexed bead flow cytometry, measured here: RGS19 interaction, at 10 µM.
The target of experiment [20] is Regulator of G-protein signaling 7 (Homo sapiens) (UniProt P49802). The experiment is described as above. As to conditions: multiplexed bead flow cytometry, measured here: RGS7 interaction, at 10 µM.
The target in experiment [21] is Regulator of G-protein signaling 8 (Homo sapiens) (UniProt P57771). Described as above. As to conditions: multiplexed bead flow cytometry, measured here: RGS8 interaction, at 10 µM.
A short description of experiment [22]: interference with biotin-avidin bead interaction – biochemical, flow cytometry, bead-based, counter-screen for RGS protein interaction modulators (AID 1783;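 active means inhibition above 50%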;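 further: median green fluorescence of gated singlet beads compared with DMSO control wells; 0% = DMSO wells and 100% = complete loss of bead fluorescence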). The following applies: streptavidin beads, fluorescein-biotin binding; at 10 µM, stronger effect = higher value.
Experiment [23] concerns the target Guanine nucleotide-binding protein G(o) subunit alpha (Homo sapiens) (UniProt P09471). The experiment is described as follows: retest of RGS8-Galphao interaction hits – biochemical, multiplexed bead flow cytometry, single concentration, confirmation (AID 1836; in the data active means binding response below about 72% or above about 130%; inactive means in between;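 further: Galphao activated as GDP AlF4 complex before binding bead RGS8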). As to conditions: bead-based flow cytometry RGS8-Galphao binding, fluorescence; at 10 µM; actives lie on both sides.

Experiment [24] has the same target. The experiment is described as follows: retest of RGS7-Galphao interaction hits – biochemical, multiplexed bead flow cytometry, single concentration, confirmation (AID 1837; in the data active means response below about 75% or above about 130%; inactive means in between;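 further: fluorescent Galphao activated with GDP and aluminum fluoride binding bead-coupled RGS7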). The following applies: bead-based flow cytometry RGS7-Galphao binding; at 10 µM; actives lie on both sides.
For experiment [25], the target named is Regulator of G-protein signaling 16 (Homo sapiens) + Guanine nucleotide-binding protein G(o) subunit alpha (Homo sapiens) (UniProt O15492+P09471). The experiment is described as follows: RGS16 and Galphao interaction regulators – biochemical, single concentration, multiplexed bead flow cytometry, confirmation (AID 1838; in the data active means response below about 74% or above about 130%; inactive means in between;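 further: Galphao activated as the GDP aluminium fluoride complex binding bead-coupled RGS16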). As to conditions: bead-based flow cytometry, at 10 µM, actives lie on both sides.

Experiment [26] has as its target Guanine nucleotide-binding protein G(o) subunit alpha (Homo sapiens) (UniProt P09471). Nature of the experiment: RGS4 and Galphao interaction regulators – biochemical, single concentration, multiplexed bead flow cytometry, confirmation (AID 1840; in the data active means binding response below about 74% or above about 130%; inactive means in between). As to conditions: at 10 µM, actives lie on both sides.
Experiment [27] deals with Guanine nucleotide-binding protein G(o) subunit alpha (Homo sapiens) + Regulator of G-protein signaling 19 (Homo sapiens) (UniProt P09471+P49795). Nature of the experiment: RGS19 interaction with Gαo, hit retest – biochemical, single point, multiplexed bead flow cytometry, confirmation (AID 1841; in the data active means response below about 50% or above about 160%; inactive means in between;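 further: 100% = no compound control and 0% = blank background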). The following applies: bead-based flow cytometry RGS19-Galphao binding; at 10 µM; actives lie on both sides.

Setting [28] is: measured here: daughter cell gate.
The mark [29] stands for this setting: measured here: mother cell gate.

As usually defined, the inhibition is the relative decrease from the control value, in per cent.

Sequence of Guanine nucleotide-binding protein G(o) subunit alpha (Homo sapiens) (P09471 whole entry, looked up): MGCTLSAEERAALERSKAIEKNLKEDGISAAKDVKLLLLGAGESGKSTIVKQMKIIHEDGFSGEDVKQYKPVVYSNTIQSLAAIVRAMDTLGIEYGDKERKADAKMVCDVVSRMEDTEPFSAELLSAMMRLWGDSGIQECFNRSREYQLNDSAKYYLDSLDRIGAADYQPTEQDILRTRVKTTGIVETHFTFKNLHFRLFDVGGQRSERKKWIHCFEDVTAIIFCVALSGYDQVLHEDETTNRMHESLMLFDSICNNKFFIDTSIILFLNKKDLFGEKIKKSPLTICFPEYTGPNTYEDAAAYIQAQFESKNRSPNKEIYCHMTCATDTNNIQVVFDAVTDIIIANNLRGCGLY
Sequence of Cell division control protein 42 homolog (Homo sapiens) (P60953 whole entry, looked up): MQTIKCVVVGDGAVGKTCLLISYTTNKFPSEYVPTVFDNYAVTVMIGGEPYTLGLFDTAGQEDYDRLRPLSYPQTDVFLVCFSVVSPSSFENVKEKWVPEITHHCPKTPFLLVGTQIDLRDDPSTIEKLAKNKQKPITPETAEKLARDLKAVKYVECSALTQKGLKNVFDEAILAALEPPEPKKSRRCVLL
Sequence of GTPase HRas (Homo sapiens) (P01112 whole entry, looked up): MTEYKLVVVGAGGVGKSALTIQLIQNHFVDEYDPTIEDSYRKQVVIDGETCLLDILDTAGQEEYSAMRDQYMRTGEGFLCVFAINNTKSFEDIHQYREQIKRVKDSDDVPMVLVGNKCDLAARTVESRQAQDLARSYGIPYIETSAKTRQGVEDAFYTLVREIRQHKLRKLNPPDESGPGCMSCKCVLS
Sequence of Guanine nucleotide-binding protein G(o) subunit alpha (Homo sapiens) + Regulator of G-protein signaling 19 (Homo sapiens) (P09471 whole entry, looked up): as the sequence (P09471 whole entry, looked up) above
Sequence of Guanine nucleotide-binding protein G(o) subunit alpha (Homo sapiens) + Regulator of G-protein signaling 19 (Homo sapiens) (P49795 whole entry, looked up): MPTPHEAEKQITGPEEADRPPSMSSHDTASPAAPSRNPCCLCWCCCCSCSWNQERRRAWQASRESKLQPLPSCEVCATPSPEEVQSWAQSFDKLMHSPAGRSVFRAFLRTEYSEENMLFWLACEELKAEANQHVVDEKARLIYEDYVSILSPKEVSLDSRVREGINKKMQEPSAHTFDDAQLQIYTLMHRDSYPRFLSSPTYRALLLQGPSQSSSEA
Sequence of Regulator of G-protein signaling 16 (Homo sapiens) + Guanine nucleotide-binding protein G(o) subunit alpha (Homo sapiens) (O15492 whole entry, looked up): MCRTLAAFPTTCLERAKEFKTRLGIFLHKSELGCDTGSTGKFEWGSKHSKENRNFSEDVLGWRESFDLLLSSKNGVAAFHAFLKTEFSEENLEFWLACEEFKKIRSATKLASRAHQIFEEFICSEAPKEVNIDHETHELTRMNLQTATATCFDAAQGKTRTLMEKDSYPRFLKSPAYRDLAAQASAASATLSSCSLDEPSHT
Sequence of Regulator of G-protein signaling 16 (Homo sapiens) + Guanine nucleotide-binding protein G(o) subunit alpha (Homo sapiens) (P09471 whole entry, looked up): as the sequence (P09471 whole entry, looked up) above

For the compound `O=C1c2ccccc2-c2onc3ccc(Oc4ccccc4)c1c23`, the result in experiment [1], in experiment [4] and in experiment [6] was inactive. Besides, in experiment [2], the fluorescence, percent of control (lower = inhibition) worked out at 27.9%. In [3], this compound returned a GTP binding, percent of control of 46.3%. The same compound came in with a GTP binding signal, raw median fluorescence (lower = inhibition) (MCF (arbitrary fluorescence units)) in [5] of 183. Moreover, the GFP response vs DMSO in [7] was 86.5% (inactive); in [7] (setting [28]) it was 86.6%; in experiment [7] (setting [29]) it was 85.9%; in experiment [9] it was 113% (inactive). Besides, the GFP response relative to DMSO was 147% (inactive) in experiment [8], 136% in experiment [8] (measured here: daughter cell gate response) and 150% in [8] (measured here: mother cell gate response). Moreover, the GFP response, % of DMSO in [10] is 84.3% (inactive); in experiment [11], 95.2% (inactive); in experiment [11] (setting [28]), 94.8%; in [11] (setting [29]) it was 94.4%.
On to `c1ccc(-c2onc3c2CCCC3)cc1`, for which the compound was classed as inactive in [1], in experiment [4] and in experiment [6]. This compound came in with a fluorescence, percent of control (lower = inhibition) in [2] of 97.3%. The compound also returned a GTP binding, percent of control in [3] of 144%. This compound yielded a GTP binding signal, raw median fluorescence (lower = inhibition) (MCF (arbitrary fluorescence units)) in experiment [5] of 192.
In the case of `COc1ccc(/C=C/C(=O)c2cc(Br)ccc(=O)c2O)cc1`, the result in [1], in experiment [4] and in experiment [6] was inactive. Further, in experiment [2], the fluorescence, percent of control (lower = inhibition) stood at 28.6%. In addition, the GTP binding, percent of control in experiment [3] stood at 73%. For the same compound, in experiment [5], the GTP binding signal, raw median fluorescence (lower = inhibition) (MCF (arbitrary fluorescence units)) turned out to be 226. In addition, the GFP response vs DMSO in experiment [12] was 169% (active); in [13], 185% (active); in experiment [14] it was 77.3% (inactive); in [15], 191% (active). Besides, in experiment [16], the percent response vs DMSO was 80% (inactive). Besides, the fluorescence change (kMESF span) in [17] is 68.2 (active).
As to `O=C(OCC1O[C@@H](OC(=O)c2cc(O)c(O)c(O)c2)[C@@H](OC(=O)c2cc(O)c(O)c(O)c2)[C@@H](OC(=O)c2cc(O)c(O)c(O)c2)[C@@H]1OC(=O)c1cc(O)c(O)c(O)c1)c1cc(O)c(O)c(O)c1` (stereo partly specified), the call in experiment [1], in experiment [4] and in experiment [6] was inactive. This compound also came in with a fluorescence, percent of control (lower = inhibition) in [2] of 21.1%. Moreover, the GTP binding, percent of control in experiment [3] came to 58.6%. This compound also displayed a GTP binding signal, raw median fluorescence (lower = inhibition) (MCF (arbitrary fluorescence units)) in [5] of 145. The same compound had an RGS16–Galpha-o binding response in experiment [18] of 51.1%. Further, in experiment [19], the RGS19–Galpha-o binding response is -410%. This compound also showed an RGS7–Galpha-o binding response in [20] of 20.5%. In experiment [21], the RGS8–Galpha-o binding response was determined as 46.9%. In addition, the inhibition in experiment [22] was -1.9% (inactive). Moreover, the binding response (% of control) in experiment [23] was 35.2% (active); in [26], -1.02% (active). Further, the response (percent of control binding) was -10.3% (active) in experiment [24] and 46.8% [inhibitor] (active) in [27]. For the same compound, the response (% of control binding) in experiment [25] was 29.8% (active).
